The text below walks through data of PubChem BioAssay.

A number with no mark means an inactive call. The rule behind the calls is not given here.

For the assay, the target named is Pantothenate synthetase (Mycobacterium tuberculosis (strain ATCC 25618 / H37Rv)) (UniProt P9WIL5). Briefly: Recombinant Mtb pantothenate synthetase (PanC) inhibitors, coupled enzyme, confirmatory (AID 375).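 Note: 0% = full reaction with vehicle and 100% = no enzyme background.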 Particulars: coupled enzyme assay; at 10 µM, active compounds read high.
Sequence of Pantothenate synthetase (Mycobacterium tuberculosis (strain ATCC 25618 / H37Rv)) (P9WIL5 whole entry, looked up): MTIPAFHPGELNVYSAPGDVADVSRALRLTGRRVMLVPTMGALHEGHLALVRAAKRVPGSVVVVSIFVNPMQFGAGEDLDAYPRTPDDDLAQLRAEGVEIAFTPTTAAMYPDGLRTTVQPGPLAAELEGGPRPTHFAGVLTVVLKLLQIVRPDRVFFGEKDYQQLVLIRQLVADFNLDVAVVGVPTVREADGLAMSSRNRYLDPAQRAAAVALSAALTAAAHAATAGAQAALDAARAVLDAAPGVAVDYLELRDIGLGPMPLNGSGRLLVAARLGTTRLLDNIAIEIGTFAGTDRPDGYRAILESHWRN
On to `C=CCn1c(SCC(=O)NCC2CCCO2)nnc1C1CCCCC1` (stereo not drawn), for which the inhibition (usually the percentage by which the read-out fell short of the control) was 8%.

On to `COc1nc(OC)nc(N2CCC(C(=O)NCc3cccs3)CC2)n1`, for which the inhibition was 0%.

As for `Cc1cccc(-n2ncc3c(N(CCO)CCO)ncnc32)c1`, the inhibition was 0%.

Regarding `C=C(Cl)COc1ccc2c(C)cc(=O)oc2c1`, the inhibition is 2%.

Take `Cn1c(Cc2cccs2)nnc1SCC(=O)N1CCc2ccccc21`: the inhibition was 0%.

Turning to `CCCC(C)C(=O)Nc1ccc(C(N)=O)cc1` (stereo not drawn), the inhibition is 3%.

As to `c1ccn2c(SCc3cn4ccsc4n3)nnc2c1`, the inhibition was 1%.

On to `Cc1ccc(/C=c2\s/c(=C(/C#N)C(=O)N3CCCC3)n(Cc3ccco3)c2=O)s1`, for which the inhibition is 0%.

With `CCn1c2ccccc2c2cc(N)ccc21`, the inhibition was 0%.

Take `CC1(C)SC2[C@H](NC(=O)C(NC(=O)N3CCNC3=O)c3ccccc3)C(=O)N2C1C(=O)O` (stereo partly drawn): the inhibition was 0%.

`Cc1cc(C)nc(/N=C2\NC(=O)CC(C(=O)O)N2c2ccc(Cl)cc2)n1` (stereo not drawn): the inhibition was 0%.

As for `CCCC(C(=O)NCc1ccco1)N(C(=O)CNS(=O)(=O)c1ccc(Cl)cc1)C1CCCC1` (stereo not drawn), the inhibition is 0%.

Take `COc1ccc(N2CCN(CCCNS(=O)(=O)c3c(C)noc3/C=C/N(C)C)CC2)cc1`: the inhibition was 15%.

As for `CCOc1nc(NCCC2=CCCCC2)nc(N2CCOCC2)n1`, the inhibition is 0%.

As to `CCn1c(C)nc2cc(C(=O)OCCC(F)(F)F)ccc21`, the inhibition is 0%.

Regarding `COc1ccc(CCn2c(N)c(C#N)c3nc4ccccc4nc32)cc1OC`, the inhibition was 0%.

In the case of `COc1ccccc1C(=O)Nc1c2c(nn1-c1cccc(C)c1C)CS(=O)(=O)C2`, the inhibition was 7%.

Take `CC(=O)C1=C(C)Nc2ncnn2C1c1cccc(OCc2ccccc2)c1` (stereo not drawn): the inhibition was 0%.

Regarding `CCCCCCn1c(SCCCC)nc2c1c(=O)[nH]c(=O)n2C`, the inhibition was 4%.

On to `COc1ccccc1NC(=O)C1=C(C)Nc2nc(CCCO)nn2C1c1cccnc1` (stereo not drawn), for which the inhibition was 1%.

Take `CC1CCc2c(sc3c2C2=NS(=O)(=O)CCN2C=N3)C1` (stereo not drawn): the inhibition was 2%.

For `FC(F)(F)c1cc(-c2ccco2)nc(N2CCOCC2)n1`, the inhibition is 2%.

Regarding `CC1CN(c2nc(-c3ccccc3)nc3ccccc23)CC(C)O1` (stereo not drawn), the inhibition was 0%.
